G9a block – qHTS Assay for Inhibitors of Histone Lysine Methyltransferase G9a; Histone-lysine N-methyltransferase EHMT2 (Homo sapiens), Q96KQ7; G9a H3K9 monomethylation, AlphaScreen, 2 h; Potency, µM (titrated, usually from 102 µM), without a hit: at the highest dose activity, negative = inhibition, usual class: inhibitors; hit rate 8.8% among 350,000; note: % is set by controls: 0 for no effect and ±100 for the full control effect; nearly all actives have a fitted effect of over 75% in size
Target sequence (Q96KQ7 913-1193 limits assumed): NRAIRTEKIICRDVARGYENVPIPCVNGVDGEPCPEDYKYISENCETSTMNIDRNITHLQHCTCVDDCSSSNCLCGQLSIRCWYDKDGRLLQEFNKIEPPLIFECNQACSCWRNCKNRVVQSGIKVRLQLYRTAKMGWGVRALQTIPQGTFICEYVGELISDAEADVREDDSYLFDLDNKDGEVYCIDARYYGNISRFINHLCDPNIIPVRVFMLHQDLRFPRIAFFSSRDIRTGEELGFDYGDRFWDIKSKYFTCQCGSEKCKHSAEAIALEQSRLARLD
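G9a (20 nM) was preincubated 15 min with compound, then reacted 2 h at room temperature with 500 nM biotin-H3K9 peptide and 20 µM SAM. Monomethyl-H3K9 detected by AlphaScreen using anti-H3K9me1 antibody.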
JMJD2A Tudor – qHTS Assay for Inhibitors of JMJD2A-Tudor Domain | Lysine-specific demethylase 4A (Homo sapiens), O75164 | AlphaScreen JMJD2A-Tudor / H3K4me3 peptide binding | Potency, µM (series often up to 114 µM), inactives show at the top dose activity change, negative = inhibition, actives largely listed as inhibitors | hit rate 4.4% among 390,000 | AID 504339, 2011; note: % is set by controls: 0 for no effect and ±100 for the full control effect; nearly all actives have a fitted effect of over 50% in size
HP1b binding inh – HTS for Inhibitors of HP1-beta Chromodomain Interactions with Methylated Histone Tails; Potency, µM (top dose mostly 114 µM), for the others: at the top dose activity change, negative = inhibition, usual class: inhibitors; hit rate 0.56% among 390,000; AlphaScreen HP1-beta / biotin-H3K9me3 peptide binding; Chromobox protein homolog 1 (Homo sapiens), P83916; note: nearly all actives have a fitted effect of over 70% in size
Target sequence (P83916 whole entry, looked up): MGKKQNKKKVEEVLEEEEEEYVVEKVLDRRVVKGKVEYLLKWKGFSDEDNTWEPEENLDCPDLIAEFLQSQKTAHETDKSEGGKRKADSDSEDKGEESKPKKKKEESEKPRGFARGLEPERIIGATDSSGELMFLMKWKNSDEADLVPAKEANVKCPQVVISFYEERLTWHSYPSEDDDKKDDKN
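AlphaScreen: HP1-beta (50 nM) preformed 30 min with biotin-H3(1-18)K9me3 peptide (50 nM) in PBS pH 7.4, 0.01% Tween-20. Compound added for 30 min at RT, then streptavidin donor/nickel chelate acceptor beads (10 ug/mL) for 30 min.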
Sfp PPTase inh – qHTS Assay for Inhibitors of Bacillus subtilis Sfp phosphopantetheinyl transferase (PPTase). 4'-phosphopantetheinyl transferase ffp (Bacillus subtilis), Q9F4F7. hit rate 3.5% among 310,000. Potency, µM, for the others: largest response in the series, negative = inhibition, usual class: inhibitors. Biochemical Sfp PPTase activity, qHTS;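 note: the enzyme is Sfp with the accession as filed and its product quenches rhodamine fluorescence; 0% = enzyme reaction without inhibitor and -100% = no enzyme wells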
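Step 1, compound plus 15 nM Sfp-PPTase, 15 min, room temperature. Step 2, add rhodamine-CoA (5 uM) and BHQ-2-YbbR (12.5 uM). Step 3, read 525/598 nm fluorescence at 0 and 30 min.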
BAZ2B block – qHTS Assay for Inhibitors of BAZ2B; AlphaScreen BAZ2B-H3K14Ac peptide displacement; Potency, µM (doses to about 114 µM), for the others: at the top dose activity change, negative = inhibition, hits mostly inhibitors; hit rate 4.4% among 360,000; AID 504333, 2011; note: % is set by controls: 0 for no effect and ±100 for the full control effect; nearly all actives have a fitted effect of over 60% in size
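Multi-concentration screen (max 110 uM) measuring displacement of acetylated histone H3 peptide from BAZ2B by AlphaScreen, using 50 nM protein, 50 nM peptide and 10 ug/mL streptavidin donor plus Ni-chelate acceptor beads.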
L3MBTL1 block – qHTS Assay for the Inhibitors of L3MBTL1. Lethal(3)malignant brain tumor-like protein 1 (Homo sapiens), Q9Y468. hit rate 0.66% among 230,000. Potency, µM (highest dose often 57.1 µM), for the others: top-dose activity, negative = inhibition, most hits filed as inhibitors. AlphaScreen L3MBTL1–H3K9me1 peptide binding; note: % is set by controls: 0 for no effect and ±100 for the full control effect; nearly all actives have a fitted effect of over 60% in size
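Read-out is AlphaScreen signal from streptavidin donor and nickel chelate acceptor beads (10 ug/mL final each) bridging L3MBTL1 (50 nM) and biotinylated K9-monomethylated H3(1-15) peptide (75 nM), after 30 min compound exposure at room temperature.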
* hit, by the source's call; ? = inconclusive; nt = not tested or not shown; [ ] = another dose, or the depositor's remark. Shown are actives, neighbours in structure and some others; about 12% of the full set was active somewhere. Calls come from the whole dose curve; as a rule, active = well fitted curve in the direction sought with a large enough effect; inconclusive = small, poorly fitted or top-dose-only effect, or another doubt; inactive = no such curve, though single readings can be large; an effect the other way counts as inactive or inconclusive. Potency is the fitted concentration of half-maximal effect.

SMILES	G9a block	JMJD2A Tudor	HP1b binding inh	Sfp PPTase inh	BAZ2B block	L3MBTL1 block
CC(C)c1ccc(OCCCN2CCCC2)cc1	-10.1%	56.2µM*	-26.4%	-12.2%	56.2µM*	nt
CCc1cc(C(c2ccccn2)N2CCN(C)CC2)c(NC(=O)c2ccccc2)s1 (stereo not given)	39.8µM*	?	7.1%	6.9%	-35.6%	-4.9%
CC(C)c1ccc(NC(=O)C2CCN(S(=O)(=O)c3cccc4nonc34)CC2)cc1	-3.7%[59 µM]	-16.7%	4.3%	nt	4.7%	nt
O=C(N=C1SC2CS(=O)(=O)CC2N1c1ccc(Cl)cc1Cl)C1CC1 (stereo not given)	79.4µM*	-9.7%	27.5%	23.5%	-23.1%	nt
COc1ccc(C(=O)N2CCCC(CCC(=O)NCc3ccc(F)c(F)c3)C2)o1 (stereo not given)	?	-15.1%	-23.3%	56.2µM*	-13.3%	4.7%
COc1ccc(C2=C(Nc3ccc(Br)c(C)c3)c3ccccc3C2=O)cc1	2.82µM*	?	?	nt	?	nt
CN(C(=O)Cn1cnc2sccc2c1=O)C1CCCCC1	-1.9%[2.33 µM]	-13.5%	17.7%	nt	-3.8%	-6.3%
Cc1ccc(C(=O)C(c2ccccc2)N2Cc3ccccc3C2=N)cc1 (stereo not given)	11.2µM*	28.2µM*	?	?	31.6µM*	?
COc1ccc(OC)c(NC(=O)c2ccc(CN(c3cc(Cl)ccc3C)S(=O)(=O)c3ccccc3)cc2)c1	-38.8%	-1.8%	7.7%	79.4µM*	-8.9%	6.3%
Cn1cccc1CC(=O)NNC(=S)NC(=O)c1ccccc1Br	17.8µM*	-22.2%	-4.9%	27.0%	0.5%	-1.3%
COc1cccc(-c2nc(N3CCN(C)CC3)c3ccccc3n2)c1O	?	?	-4.6%	-8.2%	?	-8.8%
CC1=C(c2ccc(C)cc2)S(=O)(=O)NC1=NCCCN1CCN(c2ccc(F)cc2)CC1	?	-7.9%	49.8%	nt	-15.2%	nt
COc1ccc(C(CNC(=O)C(C)(C)Oc2ccc(Cl)cc2)N2CCOCC2)cc1 (stereo not given)	nt	-18.2%	8.1%	nt	nt	nt
CC(OC(=O)c1ccc(C#N)cc1)C(=O)Nc1ccc(Cl)cn1 (stereo not given)	56.2µM*	1.4%	17.9%	nt	10.1%	7.8%
Cc1ccc(C(=O)c2oc3ccccc3c2NC(=O)COc2ccccc2Cl)cc1	-38.2%[59 µM]	-8.6%	37.0%	nt	50.1µM*	nt
COc1ccccc1C(O)c1nccn1Cc1ccccc1 (stereo not given)	nt	-17.7%	25.0%	nt	nt	nt
O=C(NNS(=O)(=O)c1ccccc1F)c1cc(-c2ccccc2)n[nH]1	7.2%	-12.8%	10.6%	10.9%	-38.5%	-18.8%
COc1ccc2c(Cl)c(C(=O)N/N=C/c3ccc4c(c3)OCO4)sc2c1	1.6%[12.7 µM]	-31.1%	-4.4%	?	-1.0%[57.1 µM]	-5.6%
Cc1ccc(NC(=O)CC2Nc3ccccc3NC2=O)cc1C (stereo not given)	?	-23.5%	8.5%	nt	?	nt
COCCn1c(C)cc(C2=NNC(=Nc3ccccc3)SC2)c1C	?	-32.5%	-3.4%	22.4µM*	50.1µM*	6.6%
O=C(CCc1ccc(O)c(O)c1)N/N=C/c1ccc2c(c1)OCO2	nt	?	?	39.8µM*	-29.9%	nt
Cc1ccccc1C(=O)N1CCC(C(=O)N(CC(C)C)c2c(N)n(CC(C)C)c(=O)[nH]c2=O)CC1	15.1%[12.7 µM]	-14.4%	27.9%	nt	4.3%	-0.6%
COc1cc2c(cc1OC)C1(CCCC1)CNC2c1ccc([N+](=O)[O-])cc1 (stereo not given)	35.5µM*	-27.5%	-5.4%	5.2%	?	-27.0%
COc1ccc(S(=O)(=O)NCCCC(=O)Nc2ccc(Sc3ccc(N)cc3)cc2)cc1	nt	nt	nt	21.1%	nt	nt
c1ccc(Nc2nc(N3CCOCC3)nc(N3CCOCC3)n2)cc1	?	-13.4%	10.5%	-14.4%	10.9%	2.8%
SMILES	G9a block	JMJD2A Tudor	HP1b binding inh	Sfp PPTase inh	BAZ2B block	L3MBTL1 block
COc1ccc(CCC(=O)OCC(=O)Nc2ccc3[nH]c(=O)[nH]c3c2)cc1	-35.5%	-9.0%	28.1%	nt	-4.7%	3.4%
Cc1ccc(NCCNc2ccc(C)cc2)cc1	?	22.4µM*	-41.1%	11.9%	nt	-22.0%
O=c1c2cc3c(cc2[nH]c(=S)n1Cc1ccco1)OCO3	39.8µM*	-6.9%	23.1%	20µM*	-24.6%	-0.7%
Cc1cc(NC(=O)CSc2nnc(Nc3ccccc3C)s2)no1	?	0.0%[11.4 µM]	-14.8%	5.5%	-20.3%	-6.4%
COCCN(C(=O)C1CCN(C(=O)c2ccccc2C)CC1)c1c(N)n(CC(C)C)c(=O)[nH]c1=O	1.58µM*	89.1µM*	-11.9%	nt	?	1.2%
CC(=O)Nc1ccc(Nc2nc(-c3sc(NC(C)=O)nc3C)cs2)cc1	50.1µM*	?	-12.6%	?	50.1µM*	2.2%
Cc1ccc2c(c1Br)C(O)(CC(=O)c1ccc(F)cc1)C(=O)N2 (stereo not given)	-1.5%[59 µM]	1.2%	18.4%	nt	-9.0%	nt
CC(C)c1cccc(C(C)C)c1OCCCCN1CCCC1	?	-25.8%	14.4%	15.0%	6.9%	nt
CCOC(=O)N1CCN(CCC(=O)c2ccc(Br)cc2)CC1	3.98µM*	?	4.0%	50.1µM*	0.4%	nt
O=S(=O)(NCCSCc1c(Cl)cccc1Cl)c1ccc2c(c1)OCCO2	38.7%	0.7%	35.6%	20.3%	-0.9%[57.1 µM]	-5.7%
COc1ccc(N2CCN(C(=O)Cc3nn(C)c(=O)c4ccccc34)CC2)cc1	35.5µM*	-10.2%[57.1 µM]	9.6%	-3.8%	11.8%	-1.5%
O=C(O)/C=C/C(=O)NNC(=O)c1cc(-c2ccccc2)n[nH]1	20µM*	?	25.1µM*	-40.1%	-1.7%	?
Cc1nc(-c2ccc(S(=O)(=O)Nc3ccc(Br)cc3F)cc2)co1	-22.4%	-20.6%	15.7%	19.3%	-33.4%[57.1 µM]	nt
COc1ccccc1-c1cc(C(=O)N/N=C/c2ccoc2)c2ccccc2n1	nt	-32.0%	5.8%	14.9%	?	nt
Cc1cc(NC(=O)NC2(C(F)(F)F)Oc3ccc(Cl)cc3O2)no1 (stereo not given)	7.94µM*	?	-8.1%	-0.3%	-2.9%	41.2%
O=C(/C=C/c1ccccc1Cl)Nc1ccc2c(c1)C(=O)NC2=O	25.1µM*	?	?	-12.7%	70.8µM*	nt
O=C(c1cc([N+](=O)[O-])ccc1N1CCOCC1)N1CCN(c2ccc([N+](=O)[O-])cc2)CC1	11.2µM*	-25.5%	8.2%	nt	-14.4%	2.0%
Cc1ccc(-n2nc3c(c2NC(=O)c2ccc4c(c2)OCO4)CS(=O)(=O)C3)cc1C	nt	-9.5%	8.8%	8.2%	-15.4%	nt

Screening data (PubChem)
